Experimental data published in PubChem BioAssay (NCI).
About 83,000 compounds went through this panel and 20% of them were active in at least one assay; those are over-represented in the sample as a whole.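 Note: values are percent growth. 100 is the growth of untreated cells, values between 100 and 0 indicate rising inhibition; between -100 and 0 indicates cell death.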 The source made the active and inactive calls. The calls were made as follows: active = growth percent below 10; inactive = the rest.

Assays:
Test in all cases: NCI-60 one-dose screen, 48 h (100 = growth as untreated, 0 = no growth, -100 = all killed)
Conditions in all cases: 10 µM unless noted
NCI-H23 lung = system: NCI-H23 lung
NCI-H226 lung = system: NCI-H226 lung
NCI-H322M lung = system: NCI-H322M lung
HOP-62 NSCLC = system: HOP-62 NSCLC
NCI-H460 lung = system: NCI-H460 lung
NCI-H522 lung = system: NCI-H522 lung
A549/ATCC NSCLC = system: A549/ATCC NSCLC
786-0 renal = system: 786-0 renal
COLO 205 colon = system: COLO 205 colon
HOP-92 NSCLC = system: HOP-92 NSCLC

Compound | growth (NCI-H23 lung) | growth (NCI-H226 lung) | growth (NCI-H322M lung) | growth (HOP-62 NSCLC) | growth (NCI-H460 lung) | growth (NCI-H522 lung) | growth (A549/ATCC NSCLC) | growth (786-0 renal) | growth (COLO 205 colon) | growth (HOP-92 NSCLC)
COc1ccc(-c2ccc(-c3ccc(C(=N)N)nc3)s2)cc1 | -29.9% (active) | 83.4% (inactive) | -19.8% (active) | -54.9% (active) | -85.1% (active) | -44.9% (active) | -56.7% (active) | -84.2% (active) | -52.2% (active) | 
CC(=O)c1ccc(Nc2nccc(-c3ccc(Cl)cc3)n2)cc1 | 84.2% (inactive) | 54% (inactive) | 100% (inactive) | 108% (inactive) | 85.5% (inactive) | 90.8% (inactive) | 87% (inactive) | 101% (inactive) | 105% (inactive) | 
CCOC(=O)c1cc(C(=O)c2cc(OC)cc(OC)c2)n2ncccc12 | 45.8% (inactive) | 57.5% (inactive) | 72.5% (inactive) | 30.7% (inactive) | 14.7% (inactive) | 25.4% (inactive) | 35.3% (inactive) | 34.2% (inactive) | -13.2% (active) | 
Cc1c2cnccc2c(C)c2c1c1cc(C(=O)O)ccc1n2C | -32.4% (active) | -25.8% (active) | -1.54% (active) | -8.17% (active) | 1.58% (active) | -47.8% (active) | 8.95% (active) | 22.3% (inactive) | -9.71% (active) | 
C#CCOc1cccc(Nc2ncnc3c(NC(=O)CCl)cccc23)c1 | 6.09% (active) | 48.9% (inactive) | 72.5% (inactive) | 95.7% (inactive) | 51.2% (inactive) | -73.5% (active) | 47.4% (inactive) | -45.4% (active) | -55.5% (active) | 
Cc1cc2nc(C(Cl)Cl)nc(-c3ccccc3)n2n1 | 33.6% (inactive) | 90.7% (inactive) | 10.9% (inactive) | 31.9% (inactive) | -50% (active) | 72.4% (inactive) | 4.73% (active) | 92.4% (inactive) | 1.99% (active) | 
COC1CC(O)C2=C(CC3C(/C(C)=C\CC=C(C)C)CCC3(C)O2)C1=O (configuration not stated) | 97.9% (inactive) | 101% (inactive) | 101% (inactive) | 105% (inactive) | 104% (inactive) | 90.1% (inactive) |  | 103% (inactive) | 119% (inactive) | 97.5% (inactive)
COc1cc2c(c(OC)c1OC)CCC(c1cccc(C(=O)Nc3ccc([N+](=O)[O-])cc3)c1)O2 (configuration not stated) | 47.2% (inactive) | 48.3% (inactive) | 68.3% (inactive) | 76.7% (inactive) | 58.8% (inactive) | 49.6% (inactive) | 55.2% (inactive) | 70.1% (inactive) | 73.2% (inactive) | 
CC(=O)O[C@H]1CC[C@@]2(C)C(=CC[C@@H]3[C@@H]2CC[C@]2(C)C(Cl)=C(c4nc5ccc(Cl)cn5c4NC(C)(C)C)C[C@@H]32)C1 | 88.1% (inactive) | 92.3% (inactive) | 96.1% (inactive) | 90.8% (inactive) | 99.9% (inactive) | 86.8% (inactive) | 89.5% (inactive) | 85% (inactive) | 103% (inactive) | 
COc1cc(/C=C2\C(=O)N(CCOc3cc(O)c4c(=O)cc(-c5ccccc5)oc4c3)c3ccccc32)cc(OC)c1O | 77.6% (inactive) | 90.4% (inactive) | 90.7% (inactive) |  | 66.1% (inactive) | 60.1% (inactive) | 85% (inactive) | 75.6% (inactive) | 93.3% (inactive) | 80.5% (inactive)
CC(C)CCc1nc2ccc(NCc3ccc(OCCN4CCC(C)CC4)cc3)cc2[nH]1 | 94.9% (inactive) | 67.4% (inactive) | 99.2% (inactive) |  | 100% (inactive) | 102% (inactive) | 99.9% (inactive) | 76.6% (inactive) | 66% (inactive) | 
Cc1cccc(CN(Nc2ccccc2)c2ccccc2)n1 | 104% (inactive) | 103% (inactive) | 96.7% (inactive) |  | 101% (inactive) | 103% (inactive) | 93.1% (inactive) | 107% (inactive) | 111% (inactive) | 65% (inactive)
